PubChem BioAssay
Activity calls are given as the source filed them.

Experiments:
[1] = system: PRMT1 (protein arginine N-methyltransferase 1); test: small molecules binding arginine methyltransferase PRMT1 – biochemical, small-molecule microarray, 635 nm fluorescence, primary screen (AID 1088); conditions: higher = more signal;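 also: binding of Prmt1 protein to compounds spotted on small-molecule microarray slides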
[2] = growth effects on S. cerevisiae YJM789 – YJM789 clinical isolate, OD600, 24 h, basal, primary screen (AID 1089); conditions: higher = more signal, called active from +8 up or from −8 down;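 also: growth of clinical yeast isolate S. cerevisiae YJM 789 seeded 1000 cells per well; test concentration not given here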
[3] = S. pombe growth modifiers, basal conditions – strain 972, OD600, 24 h, no modulator, primary screen (AID 1090);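 also: basal condition with compound alone and no growth modifier present; test concentration not given here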; conditions: S. pombe 972 growth, higher = more signal, called active from +8 up or from −8 down
[4] = budding yeast growth modifiers under rapamycin – strain BY4716, OD600, 96 h, primary screen (AID 1091); also: test concentration not given here; conditions: S. cerevisiae BY4716 + rapamycin, higher = more signal, called active from +8 up or from −8 down
[5] = biological target: Torsin-1A-interacting protein 2 (Homo sapiens) (UniProt Q8NFQ8); test: small molecules binding lysate-expressed LULL1 – cell lysate, human LULL1 lysate, 635/667 nm fluorescence, primary screen (AID 1092); conditions: small-molecule microarray, hLULL1 lysate binding, 635 nm fluorescence; higher = more signal;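 also: probe is lysate of COS7 cells overexpressing human LULL1; score merges per-feature 667 nm fluorescence with signal-to-noise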
Sequence of Torsin-1A-interacting protein 2 (Homo sapiens) (Q8NFQ8 whole entry, looked up): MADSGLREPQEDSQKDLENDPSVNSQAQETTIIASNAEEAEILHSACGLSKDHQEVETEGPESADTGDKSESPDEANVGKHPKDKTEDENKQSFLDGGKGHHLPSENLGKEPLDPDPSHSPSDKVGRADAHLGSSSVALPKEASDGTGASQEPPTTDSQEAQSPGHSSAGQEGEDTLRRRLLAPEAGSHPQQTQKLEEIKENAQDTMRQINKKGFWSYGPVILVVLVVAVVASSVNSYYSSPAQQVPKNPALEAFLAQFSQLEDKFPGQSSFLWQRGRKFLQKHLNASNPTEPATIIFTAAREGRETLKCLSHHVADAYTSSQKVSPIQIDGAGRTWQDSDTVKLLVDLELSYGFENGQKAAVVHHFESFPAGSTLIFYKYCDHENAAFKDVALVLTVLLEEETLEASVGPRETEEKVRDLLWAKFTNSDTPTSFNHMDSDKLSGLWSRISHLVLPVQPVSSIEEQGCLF

[6] = optical density change of DRC41 E. coli – strain DRC41, OD650, 24 h, E. coli filamentation project, primary screen (AID 1093);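 also: MC1000 strain lacking acrAB efflux and sulA so SOS filamentation is blocked; test concentration not given here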; conditions: E. coli DRC41 growth, higher = more signal, called active from +8 up or from −8 down
[7] = probe aLefty2 binding to arrayed compounds – biochemical, biotinylated probe, 635/667 nm fluorescence, primary screen (AID 1094); conditions: small-molecule microarray, higher = more signal;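 also: score merges spot fluorescence near 667 nm with spot signal-to-noise ratio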
[8] = system: Noggin (protein binding on small-molecule microarray); test: small molecules binding Noggin protein – biochemical, 635/667 nm fluorescence, primary screen (AID 1095); conditions: 635 nm fluorescence, higher = more signal;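 also: score merges 667 nm feature fluorescence with signal to noise over triplicate slides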
[9] = biological target: Neurogenic locus notch homolog protein 3 (Homo sapiens) (UniProt Q9UM47); test: small molecules binding NOTCH3 protein – biochemical, 635/667 nm fluorescence, primary screen (AID 1096); conditions: small-molecule microarray, 635 nm fluorescence, higher = more signal
Sequence of Neurogenic locus notch homolog protein 3 (Homo sapiens) (Q9UM47 whole entry, looked up): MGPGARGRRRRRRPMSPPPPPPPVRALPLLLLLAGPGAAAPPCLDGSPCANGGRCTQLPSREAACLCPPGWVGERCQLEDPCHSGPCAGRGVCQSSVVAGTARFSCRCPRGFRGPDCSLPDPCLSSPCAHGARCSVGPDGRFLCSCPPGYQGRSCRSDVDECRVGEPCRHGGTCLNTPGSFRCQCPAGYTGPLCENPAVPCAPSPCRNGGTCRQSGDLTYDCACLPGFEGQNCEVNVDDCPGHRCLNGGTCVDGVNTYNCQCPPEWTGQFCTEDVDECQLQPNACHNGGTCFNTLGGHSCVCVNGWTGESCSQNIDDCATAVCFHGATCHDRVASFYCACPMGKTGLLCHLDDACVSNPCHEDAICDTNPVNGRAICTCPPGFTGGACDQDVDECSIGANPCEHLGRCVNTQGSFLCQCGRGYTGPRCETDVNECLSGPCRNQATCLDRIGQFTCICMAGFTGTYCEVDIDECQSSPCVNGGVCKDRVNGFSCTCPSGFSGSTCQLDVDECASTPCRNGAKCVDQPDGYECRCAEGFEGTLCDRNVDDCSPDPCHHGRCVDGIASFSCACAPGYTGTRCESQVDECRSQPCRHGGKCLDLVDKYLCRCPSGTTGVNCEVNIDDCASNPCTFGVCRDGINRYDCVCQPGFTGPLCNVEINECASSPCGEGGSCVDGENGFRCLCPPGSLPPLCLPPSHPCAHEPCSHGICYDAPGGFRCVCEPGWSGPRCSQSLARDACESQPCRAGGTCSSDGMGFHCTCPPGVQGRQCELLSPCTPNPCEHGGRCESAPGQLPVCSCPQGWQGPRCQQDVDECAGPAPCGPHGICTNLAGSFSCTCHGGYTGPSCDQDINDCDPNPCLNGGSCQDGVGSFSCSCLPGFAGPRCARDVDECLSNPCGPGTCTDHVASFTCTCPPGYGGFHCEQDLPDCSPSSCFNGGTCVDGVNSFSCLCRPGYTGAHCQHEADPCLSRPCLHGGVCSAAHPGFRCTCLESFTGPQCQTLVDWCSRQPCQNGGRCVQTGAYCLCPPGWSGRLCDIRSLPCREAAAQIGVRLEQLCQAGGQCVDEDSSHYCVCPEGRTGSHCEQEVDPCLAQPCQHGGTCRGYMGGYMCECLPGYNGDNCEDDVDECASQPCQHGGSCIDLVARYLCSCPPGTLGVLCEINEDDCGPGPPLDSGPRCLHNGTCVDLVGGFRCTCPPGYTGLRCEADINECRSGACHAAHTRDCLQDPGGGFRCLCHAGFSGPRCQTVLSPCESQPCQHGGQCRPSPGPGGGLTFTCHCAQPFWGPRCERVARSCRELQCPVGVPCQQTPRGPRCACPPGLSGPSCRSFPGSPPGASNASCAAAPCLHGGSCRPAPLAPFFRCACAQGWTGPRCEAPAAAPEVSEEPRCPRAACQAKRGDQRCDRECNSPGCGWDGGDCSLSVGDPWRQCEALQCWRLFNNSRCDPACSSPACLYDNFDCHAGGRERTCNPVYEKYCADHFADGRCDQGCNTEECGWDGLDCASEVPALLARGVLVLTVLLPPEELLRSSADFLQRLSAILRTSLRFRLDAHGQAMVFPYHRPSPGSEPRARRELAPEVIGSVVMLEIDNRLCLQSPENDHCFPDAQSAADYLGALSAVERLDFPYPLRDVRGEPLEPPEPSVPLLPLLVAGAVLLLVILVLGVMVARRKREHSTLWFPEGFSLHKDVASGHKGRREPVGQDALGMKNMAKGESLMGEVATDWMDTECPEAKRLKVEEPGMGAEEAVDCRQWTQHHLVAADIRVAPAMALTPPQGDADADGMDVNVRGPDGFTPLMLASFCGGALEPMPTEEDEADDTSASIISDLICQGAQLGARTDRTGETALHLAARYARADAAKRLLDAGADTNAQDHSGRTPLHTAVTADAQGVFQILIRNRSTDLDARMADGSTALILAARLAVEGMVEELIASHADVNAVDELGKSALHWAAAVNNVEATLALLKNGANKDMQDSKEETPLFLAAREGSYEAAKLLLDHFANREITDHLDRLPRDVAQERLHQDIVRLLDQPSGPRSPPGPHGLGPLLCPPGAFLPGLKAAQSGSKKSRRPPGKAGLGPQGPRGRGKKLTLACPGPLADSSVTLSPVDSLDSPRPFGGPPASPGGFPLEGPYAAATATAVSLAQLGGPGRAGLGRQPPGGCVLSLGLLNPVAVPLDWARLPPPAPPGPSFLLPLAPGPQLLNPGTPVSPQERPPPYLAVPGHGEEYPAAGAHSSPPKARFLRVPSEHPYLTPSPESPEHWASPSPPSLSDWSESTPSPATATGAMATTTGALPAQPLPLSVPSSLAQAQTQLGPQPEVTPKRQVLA

[10] = probe aEGFR binding to arrayed compounds – biochemical, biotinylated probe, 635/667 nm fluorescence, primary screen (AID 1097); conditions: small-molecule microarray, higher = more signal;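 also: probe is a biotinylated anti-EGFR antibody binding compounds printed on slides; score combines fluorescence near 667 nm and signal to noise of each spot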

Row | SMILES | composite z-score [1] | z-score [2] | z-score [3] | z-score [4] | composite z-score [5] | z-score [6] | composite z-score [7] | composite z-score [8] | composite z-score [9] | composite z-score [10]
1 | CN1C=C(C(=O)OCCS(C)(=O)=O)C(C(=O)OCCS(C)(=O)=O)=CC(CCCO)=CC1C1CC1 (stereo not given) | 0.0371 | -0.298 (inactive) | -0.0029 (inactive) | -0.692 (inactive) | 0.826 | 0.731 (inactive) | -0.145 | 0.332 | 0.574 | -0.068
2 | COCCOC(=O)N1C(=O)[C@@]2(c3cc(C#CC4=CCCCC4)ccc31)[C@H](C(=O)N1CCc3cc(OC)c(OC)cc3C1)[C@H]1C(=O)O[C@H](c3ccccc3)[C@H](c3ccccc3)N1[C@@H]2c1ccccc1OCCO | 1.01 | 1.51 (inactive) | 1.35 (inactive) | 2.78 (inactive) | 1.97 | 0.982 (inactive) | 0.0906 | 1.16 | 1.09 | 0.0238
3 | N[C@@H](Cc1ccccc1)Cn1cc(-c2ccccc2)nn1 | 0.043 | -0.814 (inactive) | -2.18 (inactive) | 0.371 (inactive) | 0.196 | -3 (inactive) | 0.323 | -0.0062 | -0.0488 | -0.0549
4 | CC(=O)NCCCC[C@@H]1NC(=O)[C@H]2C[C@@H](C(=O)NCCCCCC[N+](C)(C)C)[C@@H](c3cccc(OCCO)c3)N2C1=O | 1.53 | -0.752 (inactive) | 0.0936 (inactive) | -0.425 (inactive) | 2.98 | 1.23 (inactive) | -0.16 | 1.19 | 0.97 | -0.0967
5 | CC(C)c1ccc(NN2C(C(O)c3ccc(N(C)C)cc3)C=CC3C(=O)N(c4ccccc4)C(=O)C32)cc1 (stereo not given) | 1.56 | 0.372 (inactive) | 1.26 (inactive) | 0.197 (inactive) | 3.34 | -0.158 (inactive) | 0.188 | 0.109 | 1.03 | -0.027
6 | O=C/C=C/c1ccc(Cl)cc1 | -1.24 | -10.4 (active) | -20.1 (active) | -2.49 (inactive) | -1.2 | -0.767 (inactive) | -0.134 | -0.968 | -1.09 | -0.113
7 | O=C1O[C@H](c2ccccc2)[C@H](c2ccccc2)N2[C@H]1[C@@H](C(=O)NC[C@H](O)c1ccccc1)[C@]1(C(=O)Nc3ccc(C#CCCO)cc31)[C@H]2c1ccc(O)cc1 | -0.0718 | -0.383 (inactive) | -0.0869 (inactive) | 0.105 (inactive) | -0.217 | 0.092 (inactive) | 0.0249 | -0.984 | -0.415 | -0.194
